Experimental data published in the supplement of paper PMC4723716.
± gives the uncertainty stated by the source. In all, about 9,900 compounds were measured (“viability index relative to DMSO control”: median about 1, lowest 2% from about 0.85 on). This is one part of a sample in which the lowest values are shown more often than they occur.

Tested on: Plasmodium falciparum NF54 stage V gametocytes
Experiment: viability index relative to DMSO control (fraction); higher = less gametocyte killing
Details: 2.5 µM, incubation time: 72 h
Method in brief: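 P. falciparum NF54 stage V gametocytes (serum-free medium, 0.75% gametocytemia, 1.25% hematocrit) were exposed to compound at 2.5 µM for 72 hr at 37°C under low oxygen, then stained with MitoTracker Red CMXRos and saponin for one to two hours. Red particles of 20–70 µm2 in one field per well were counted, and the viability index is that count scaled to the plate mean of solvent-only wells.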

[1] = library set: Broad Institute DOS

SMILES | viability index [1] | viability index (library set: Broad Institute Blood Stage)
Cc1noc(C)c1S(=O)(=O)N(C)C[C@@H]1OCCCC[C@@H](C)Oc2ccc(N(C)C)cc2C(=O)N([C@@H](C)CO)C[C@H]1C | 0.635 ± 0.13 | –
COc1cccc(C#Cc2ccc([C@@H]3[C@@H](C#N)N(C(=O)C4CCCCC4)[C@H]3CO)cc2)c1 | – | 0.7 ± 0.1
CN(C)C(=O)c1cccc(-c2ccc3c(c2)[C@H]2[C@H](CCN2C(=O)c2cnccn2)[C@H](CO)N3)c1 | 1.1 ± 0.035 | –
O=C(Nc1ccccc1F)N1CC(=O)N2[C@@H](CO)[C@H](c3ccc(-c4cccnc4)cc3)[C@@H]2C1 | 1.08 ± 0.028 | –
COc1ccc2c3c([C@@H](CO)NC[C@]33CN(CC4CCOCC4)C3)n(C)c2c1 | 1.07 ± 0.029 | –
CCS(=O)(=O)Nc1ccc2c(c1)C(=O)N(C)[C@@H]1CC[C@H](CC(=O)N[C@@H]3CCN(Cc4ccccc4)C3)O[C@@H]1CO2 | 1.05 ± 0.04 | –
Cc1ccc(S(=O)(=O)N2CC[C@H]3[C@H](CO)Nc4ccc(-c5cccc(C(=O)N(C)C)c5)cc4[C@H]32)cc1 | 0.7 ± 0.018 | –
O=C(Nc1cccc(F)c1)N1CCCCN2[C@@H](CO)[C@H](c3ccc(C#Cc4cccnc4)cc3)[C@@H]2C1 | 1.05 ± 0.075 | –
O=C(C[C@H]1C[C@@H]2c3cc(NC(=O)Nc4ccccc4)ccc3O[C@@H]2[C@H](CO)O1)NCc1ccccc1 | 1.06 ± 0.03 | –
C[C@@H]1CN([C@@H](C)CO)C(=O)c2c(c3ccccc3n2C)-c2ccccc2CO[C@H]1CN(C)C(=O)[C@H]1CCCN1C | 1.08 ± 0.011 | –
CO[C@H]1CN(C)C(=O)c2cc(NC(=O)C3CCCCC3)ccc2OC[C@H](C)N(Cc2cccnc2)C[C@H]1C | 1.037 ± 0.0049 | –
C[C@@H]1CN([C@@H](C)CO)C(=O)c2cc(NC(=O)Nc3ccccc3)ccc2O[C@H]1CN(C)Cc1ccccc1 | 0.979 ± 0.015 | –
Cc1noc(C)c1NC(=O)Nc1ccc2c(c1)C(=O)N([C@@H](C)CO)C[C@@H](C)[C@@H](CN(C)Cc1ccc3c(c1)OCO3)OCCCC[C@@H](C)O2 | 1.15 ± 0.058 | –
COc1ccccc1CN1CC[C@@H]2[C@H](CO)Nc3ccc(-c4cccc(C(=O)N(C)C)c4)cc3[C@@H]21 | 0.841 ± 0.072 | –
Cc1ccc(S(=O)(=O)N(C)C[C@@H]2Oc3cc(C#CC4CCCC4)ccc3S(=O)(=O)N([C@H](C)CO)C[C@@H]2C)cc1 | 0.943 ± 0.17 | –
Cc1noc(C)c1S(=O)(=O)N(C)C[C@H]1OCc2cn(nn2)CCCC(=O)N([C@H](C)CO)C[C@@H]1C | 0.952 ± 0.014 | –
C[C@@H]1CN([C@H](C)CO)C(=O)c2cc(NC(=O)C3CCCCC3)ccc2O[C@@H](C)CCCCO[C@@H]1CN(C)C(=O)CCC(F)(F)F | 0.817 ± 0.26 | –
O=C(C[C@@H]1C=C[C@@H](NC(=O)C2CCC2)[C@@H](CO)O1)NC1CCCCC1 | 1.16 ± 0.096 | –
CN1CCN(C(=O)C[C@@H]2CC[C@H]3[C@H](COc4ccc(NC(=O)C5CCOCC5)cc4C(=O)N3C)O2)CC1 | 1.05 ± 0.029 | –
OC[C@H]1[C@@H](c2ccc(C#Cc3ccccc3F)cc2)[C@H]2CN(CC3CCOCC3)CCCCN21 | 0.938 ± 0.011 | –
C[C@@H]1CCCCO[C@@H](CN(C)S(=O)(=O)c2cn(C)cn2)[C@H](C)CN([C@@H](C)CO)C(=O)c2cc(NC(=O)Nc3cccc4ccccc34)ccc2O1 | 1.02 ± 0.062 | –
